{"source": "PubChem BioAssay (NCATS)", "note": "Results filed as inconclusive are left out. Activity calls are given as the source filed them. Calls follow the shape of the dose curve; as a rule, active = well fitted cell-killing curve with a large enough effect; inconclusive = small, poorly fitted or top-dose-only effect, or effect the other way; inactive = no such curve, though single readings can be large or run the other way. Potency is read from the fitted curve at half-maximal effect.", "data": [{"assay": "Quantitative High-Throughput drug screen in 47 multiple myeloma cell lines against the NCATS MIPE library collection: OCIMY5_PLB cell viability assay (AID 1918988); also: nearly all actives have a fitted effect of over 65% in size", "details": "OCI-MY5 myeloma viability, ATP luminescence, 48 h; series mostly up to 45.8 µM", "source_text": "PI: Beverly A. Mock Ph.D.\nLaboratory of Cancer Biology and Genetics,\nCenter for Cancer Research, National Cancer Institute,\nNational Institute of Health, Bethesda, Maryland\nDrug resistance and disease progression are common in multiple myeloma (MM) patients, underscoring the need for new therapeutic combinations. […] We hypothesized that effective combinations would reduce MYC expression and enhance p16 activity. […] These preclinical data identify potentially useful drug combinations for evaluation in drug-resistant MM and reveal potential mechanisms of combined drug sensitivity.\nDescribed herein is the primary MIPE qHTS used to cherrypick compounds. Validated compounds were then further tested for potential synergistic activiy.\n[1] Peat TJ, Gaikwad SM, Dubois W, Gyabaah-Kessie N, Zhang S, Gorjifard S, Phyo Z, Andres M, Hughitt VK, Simpson RM, Miller MA, Girvin AT, Taylor A, Williams D, D'Antonio N, Zhang Y, Rajagopalan A, Flietner E, Wilson K, Zhang X, Shinn P, Klumpp-Thomas C, McKnight C, Itkin Z, Chen L, Kazandijian D, Zhang J, Michalowski AM, Simmons JK, Keats J, Thomas CJ, Mock BA. Drug combinations identified by high-throughput screening promote cell cycle transition and upregulate Smad pathways in myeloma. Cancer Lett. 2023 Aug 1;568:216284. doi: 10.1016/j.canlet.2023.216284. Epub 2023 Jun 24. PMID: 37356470; PMCID: PMC10408729.\nSEQUENCE No. (e.g., 1, 2, 3, etc.); […] (e.g., Cells, Incubation, Reagent, etc.); VALUE and DESCRIPTION.\n1; Cells; 5 uL; white, solid bottom 1536-well Greiner assay plate.\n2; Compounds; 23 nL; Kalypsis pin tool (Wako USA) equipped with a 1536-well pin head to transfer to the assay plates.\n3; Incubation; 48 hours; 37C incubation.\n4; Reagent;5uL; CellTiter Glo (Promega).\n5; Detector; 425V; Luminescence; Viewlux PerkinElmer.\nNOTES (numbers refer to Sequence numbers above)\n1. The cell-based screening methods employed in this study were like those previously published. Briefly, the corresponding myeloma cell lines were screened in 1,536-well plates with 500 cells, 5-uL per well for inhibition of cell viability (assessed by measuring ATP levels with CellTiterGlo).\n2. NCATS MIPE 4.0 library of approved and investigational drugs were added using the Kalypsis pin tool. Wells treated with DMSO only for 100% viability and media only for 0% viability were used as controls.\n3. The assay plates were covered and incubated for 48 hours in a 37C, 5% CO2 incubator with controlled humidity.\n4. After 48 hours, CellTilter-GloTM luminescent substrate mix (Promega) reagent was added to the assay plate and plates we incubated for 5 min at room temperature.\n5. Signal was measured as median relative luminescence units on a ViewLux (PerkinElmer) multiplate reader.\n[1] Heske CM, Davis MI, Baumgart JT, Wilson K, Gormally MV, Chen L, Zhang X, Ceribelli M, Duveau DY, Guha R, Ferrer M, Arnaldez FI, Ji J, Tran HL, Zhang Y, Mendoza A, Helman LJ, Thomas CJ. Matrix Screen Identifies Synergistic Combination of PARP Inhibitors and Nicotinamide Phosphoribosyltransferase (NAMPT) Inhibitors in Ewing Sarcoma. Clin Cancer Res. 2017 Dec 1;23(23):7301-7311. doi: 10.1158/1078-0432.CCR-17-1121. Epub 2017 Sep 12. PMID: 28899971; PMCID: PMC6636827.", "values": [{"molecule": "C[C@@H]1[C@@H](C(=O)C[C@H]2O[C@@H]3O[C@]4(C)CC[C@@H]5[C@H](C)CC[C@@H]([C@H]2C)[C@@]35OO4)O[C@@H]2O[C@]3(C)CC[C@H]4[C@H](C)CC[C@@H]1[C@@]24OO3", "Potency": "0.332 µM (active)"}, {"molecule": "COC[C@H]1OC(=O)c2coc3c2[C@@]1(C)C1=C(C3=O)C2CCC(=O)[C@@]2(C)C[C@H]1OC(C)=O", "note": "(stereo partly specified)", "Potency": "14.8 µM (active)"}, {"molecule": "CNC(=O)c1ccc(N2C(=S)N(c3ccc(C#N)c(C(F)(F)F)c3)C(=O)C23CCC3)cc1F", "Potency": "1.32 µM (active)"}, {"molecule": "CCCC(C)(COC(N)=O)COC(=O)NC(C)C", "note": "(stereo unspecified)", "Potency": "inactive"}, {"molecule": "Fc1ccc(C(OCCN2CCN(CCCc3ccccc3)CC2)c2ccc(F)cc2)cc1", "Potency": "13.2 µM (active)"}, {"molecule": "N[C@@H](Cc1ccc(N(CCCl)CCCl)cc1)C(=O)O", "Potency": "9.35 µM (active)"}, {"molecule": "CC1=C2C[C@@H]3[C@@H](CC=C4C[C@@H](O)CC[C@@]43C)[C@@H]2CC[C@]12O[C@H]1C[C@H](C)CN[C@H]1[C@H]2C", "Potency": "11.8 µM (active)"}, {"molecule": "C=C(C)[C@H]1Cc2c(ccc3c2O[C@@H]2COc4cc(OC)c(OC)cc4[C@@H]2C3=O)O1", "Potency": "0.833 µM (active)"}, {"molecule": "Cc1cccc(C)c1NC(=O)CN1CCCC1=O", "Potency": "inactive"}, {"molecule": "Cc1cc(SCc2sc(-c3ccc(C(F)(F)F)c(F)c3)nc2C)ccc1OCC(=O)O", "Potency": "13.2 µM (active)"}, {"molecule": "O=P1(NCCCl)OCCCN1CCCl", "note": "(stereo unspecified)", "Potency": "18.7 µM (active)"}, {"molecule": "C[C@@H]1[C@@H](CC(C[C@H]2O[C@@H]3O[C@]4(C)CC[C@@H]5[C@H](C)CC[C@@H]([C@H]2C)[C@@]35OO4)C[S+](=O)([O-])c2ccc(COC(=O)N(C)C)cc2)O[C@@H]2O[C@]3(C)CC[C@H]4[C@H](C)CC[C@@H]1[C@@]24OO3", "note": "(stereo partly specified)", "Potency": "0.209 µM (active)"}, {"molecule": "Cn1c(CCCC(=O)O)nc2cc(N(CCCl)CCCl)ccc21", "Potency": "8.33 µM (active)"}, {"molecule": "Cc1sc2c(c1C)C(c1ccc(Cl)cc1)=N[C@@H](CC(=O)OC(C)(C)C)c1nnc(C)n1-2", "Potency": "0.132 µM (active)"}, {"molecule": "CNC(=O)N1N=C(c2ccc(N)cc2)c2cc3c(cc2CC1C)OCO3", "note": "(stereo unspecified)", "Potency": "3.72 µM (active)"}, {"molecule": "COC[C@@H](NC(C)=O)C(=O)NCc1ccccc1", "Potency": "inactive"}, {"molecule": "Cn1cc(C2=C(c3cn(C4CCN(Cc5ccccn5)CC4)c4ccccc34)C(=O)NC2=O)c2ccccc21", "Potency": "7.43 µM (active)"}, {"molecule": "C[C@@H]1O[C@@H](O[C@H]2C[C@@H](O)[C@]3(CO)[C@H]4[C@H](O)C[C@]5(C)[C@@H](C6=CC(=O)OC6)CC[C@]5(O)[C@@H]4CC[C@]3(O)C2)[C@H](O)[C@H](O)[C@H]1O", "Potency": "0.0235 µM (active)"}, {"molecule": "CN(C)CCN(C)CCc1ccc(Cl)c(Cl)c1", "Potency": "inactive"}, {"molecule": "CN(C)CCc1ccc(O)cc1", "Potency": "inactive"}, {"molecule": "CC(O)(CS(=O)(=O)c1ccc(F)cc1)C(=O)Nc1ccc(C#N)c(C(F)(F)F)c1", "note": "(stereo unspecified)", "Potency": "0.332 µM (active)"}]}]}
